HCMV antiviral: human cytomegalovirus inhibition | HFF cells, HCMV-luciferase reporter, 72 h; stronger effect = lower value | activity change, negative = inhibition, % at 57.5 µM | 410,000 tested, 4.5% active; in the data active means activity change below about -60%; inconclusive means no clear call, values can overlap the other calls; inactive means above about -39%; further: on the % scale 0 is the no-effect control and ±100 the full control effect
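Two-dose cell screen: HFF monolayers treated with compounds and infected with luciferase-expressing HCMV at 1 PFU/cell, 72 h at 37C, then lysed for luciferase measurement.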
CHX counter: counter-screen for Shiga toxin inhibitors: cycloheximide protein synthesis inhibition; cell reporter, cycloheximide protein synthesis inhibition counterscreen; max response, %; 300,000 tested, 12% active; AID 2314; in the data active means max response mostly above about 13%, no sharp cut-off; inactive means mostly below about 14%; further: read at 38.3 µM for the half of the compounds with a filed dose; 0% is about no effect
Pf growth 96h: P. falciparum growth inhibition at 96 hours; P. falciparum luciferase reporter growth, 96 h; Potency, µM (top dose mostly 28.7 µM), inactives show at the top dose activity change, negative = inhibition, hits mostly inhibitors; 320,000 tested, 6.9% active; AID 504834; further: potency means the concentration at half of the fitted maximal effect; on the % scale 0 is the no-effect control and ±100 the full control effect
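Erythrocytes infected with luciferase-expressing P. falciparum were dispensed at 2% hematocrit and 0.05% parasitemia (final), then incubated with compounds 96 hours at 37 C in 5% CO2. Luminescence after detection reagent addition reported growth.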
Shiga inhibitor: inhibitors of Shiga toxin in Vero cells | AID 2315 | inhibition, % at 38.7 µM | 290,000 tested, 9.2% active | Vero cells, Shiga toxin protein synthesis inhibition reporter; in the data active means inhibition mostly above about 28%, no sharp cut-off; inactive means mostly below about 43%; further: 0% is about no effect
Pf growth 48h: P. falciparum growth inhibition at 48 hours (one generation). AID 504832. Potency, µM (top dose mostly 28.7 µM), inactives show top-dose activity change, negative = inhibition, actives largely listed as inhibitors. 310,000 tested, 5.9% active. P. falciparum luciferase growth in erythrocytes, 48 h; further: potency means the concentration at half of the fitted maximal effect; on the % scale 0 is the no-effect control and ±100 the full control effect
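Compounds are pin-transferred into medium, infected erythrocytes (2% hematocrit, 0.1% parasitemia final) are added, and plates sit one parasite generation at 37 C in 5% CO2. Detection reagent is then added and luminescence measured.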
HCV inh: inhibitors of hepatitis C virus infection; Potency, µM (titrated, usually from 41.8 µM), without a hit: at the top dose activity change, negative = inhibition, hits mostly inhibitors; Huh7.5.1 HCVcc-Cre infection, luciferase reporter, 44 h; 340,000 tested, 3.4% active; further: potency means the concentration at half of the fitted maximal effect; on the % scale 0 is the no-effect control and ±100 the full control effect
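Reporter virus HCVcc-Cre (~0.5 moi) infects cells exposed to compound; seeding density 1,000 cells/well with 4 h settling beforehand. Luminescence, 15 sec read, taken 44 h post-infection following a 15 min RT substrate incubation.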
* marks the source's active call; other numbers are inactive results; ! = repeats disagree. Hits are enriched below; roughly 21% of the tested compounds scored in any of these assays. Unless noted, the call rests on the fitted dose curve; in most records, active means well fitted inhibition curve with a large enough effect; inconclusive means small, poorly fitted or top-dose-only effect, or another doubt; inactive means no such curve, though single readings can be large or run the other way.

For O=C(Nc1ccc(Cl)cc1)OCCN1CCOCC1 the results were HCMV antiviral 37 and HCV inh -14%.
Screening C=CCc1ccccc1OCC(=O)NNC(=S)NCc1ccccc1 returned HCMV antiviral -16, CHX counter -1, Pf growth 96h 10µM*, Shiga inhibitor -7, Pf growth 48h 37% and HCV inh 15%.
For COc1cc([C@@H]2CC=C(C(=O)O)[C@H](c3ccccc3F)N2S(=O)(=O)c2ccc(C)cc2)cc(OC)c1OC the results were HCMV antiviral -25, Pf growth 96h 10µM*, Pf growth 48h 10µM* and HCV inh 30%.
For CC(CCc1ccccc1)NC(=O)CCC1CCCC1 (stereo not given) the results were HCMV antiviral 28 and HCV inh -13%.
CC1CCCCN1CCCNC(=O)Cn1ncc2c3ccccc3n(Cc3ccccc3F)c2c1=O (stereo not given) was read as HCMV antiviral -74*.
For Cc1cc(C)c(NC(=O)COCc2cc(-c3cccs3)on2)c(C)c1 the results were HCMV antiviral -30.
`O=[N+]([O-])c1cc(Cl)ccc1NCCc1ccccn1` gave HCMV antiviral -11, CHX counter 18*, Pf growth 96h 37%, Shiga inhibitor 57*, Pf growth 48h 28% and HCV inh -14%.
Screening O=C(CN(Cc1ccccc1Cl)S(=O)(=O)c1ccc(Cl)cc1)N/N=C/c1ccc(C(=O)O)cc1 returned HCMV antiviral -20, CHX counter 7, Pf growth 96h inconclusive, Shiga inhibitor -6, Pf growth 48h 1% and HCV inh 1%.
S=C(NCc1ccco1)Nc1ccc(Br)cc1Cl was read as HCMV antiviral -28, CHX counter 18*, Pf growth 96h 32%, Shiga inhibitor 28, Pf growth 48h 38% and HCV inh -3%.
For CCCCOCCCNC(=O)C1CCCCC1 the results were HCMV antiviral 25, CHX counter -7, Pf growth 96h 8.3µM*, Shiga inhibitor -2, Pf growth 48h 4% and HCV inh 23%.
Cc1ccc(NC(=O)CSc2nc(C)c(Cc3ccccc3)c(=O)[nH]2)cc1 was read as HCMV antiviral -64*!, CHX counter 0, Pf growth 96h -38%, Shiga inhibitor 21, Pf growth 48h 16% and HCV inh 7%.
`CCN1CCN(c2nc(N(C)c3ccccc3)nc(N)c2[N+](=O)[O-])CC1` gave HCMV antiviral 38, CHX counter 1, Pf growth 96h inconclusive, Shiga inhibitor -10, Pf growth 48h -11% and HCV inh inconclusive.
For Cc1ccc(/C=N/NC(=O)c2ccccn2)s1 the results were HCMV antiviral 104, CHX counter 49*, Pf growth 96h 168%, Shiga inhibitor 44*, Pf growth 48h 116% and HCV inh 8%.
COc1ccc(NC(=S)NCCc2ccccc2)c(OC)c1 was read as HCMV antiviral 6, CHX counter -2, Shiga inhibitor 20, Pf growth 48h -11% and HCV inh 22µM*.
For CC(=O)Nc1ccc(OC(=O)c2cccs2)cc1 the results were HCMV antiviral 76, CHX counter 34*, Shiga inhibitor 71*, Pf growth 48h 16% and HCV inh 4%.
Screening CCn1c(NC(=O)Nc2cccc(C)c2C)cc2sccc21 returned HCMV antiviral 2, CHX counter -4, Pf growth 96h 13µM*, Shiga inhibitor 13 and HCV inh -11%.
For NC(=O)C1CCN(CC(=O)Nc2ccc3c(c2)OCCO3)CC1 the results were HCMV antiviral -14 and HCV inh -7%.
Screening O=c1ccc2c(o1)/C(=C/C=C(Cl)Cl)CCC2 returned HCMV antiviral -7, CHX counter 20, Pf growth 96h inconclusive, Shiga inhibitor 24, Pf growth 48h 0% and HCV inh 16µM*.
For COc1ccccc1-n1c2nc3ccccc3nc2c2c(=O)n(-c3cc(C)cc(C)c3)cnc21 the results were HCMV antiviral -69*, CHX counter 4, Pf growth 96h inconclusive, Shiga inhibitor -9, Pf growth 48h 13µM* and HCV inh inconclusive.
`c1ccc(CNc2ncnc3c2ncn3C2CCCCO2)cc1` (stereo not given) gave HCMV antiviral 82, CHX counter 32*, Pf growth 96h -9%, Shiga inhibitor 52 and HCV inh 7%.
`COc1ccc(N=c2cc(-c3ccc(OC)cc3)oc3ccccc23)cc1` gave HCMV antiviral inconclusive, CHX counter 0, Pf growth 96h -100%, Shiga inhibitor 10, Pf growth 48h inconclusive and HCV inh inconclusive.
`Cc1nn(C)c(C(=O)N/N=C/c2ccncc2)c1Cl` gave HCMV antiviral 9, CHX counter 5, Pf growth 96h 17%, Shiga inhibitor 17, Pf growth 48h 5% and HCV inh 9%.
COc1cc(CN2CCN(Cc3ccco3)CC2)cc(OC)c1 was read as HCMV antiviral 17, CHX counter 1, Pf growth 96h 2.1µM*, Shiga inhibitor -4, Pf growth 48h 25% and HCV inh 15%.
For CC(=O)c1ccccc1OCCCOc1cccc2cccnc12 the results were HCMV antiviral -83* and HCV inh inconclusive.
`CCN1C(=O)c2ccc(C(=O)Nc3ccc4c(c3)OCO4)cc2C1=O` gave HCMV antiviral 12, CHX counter 23*, Pf growth 96h 1%, Shiga inhibitor 62*, Pf growth 48h 33% and HCV inh -15%.
For O=C1N(Cc2cccnc2)C[C@@H]2C[C@@H](c3cccc(OCc4ccccc4)c3)N3CCC[C@@]123 the results were HCMV antiviral inconclusive, CHX counter 0, Pf growth 96h inconclusive, Shiga inhibitor -6, Pf growth 48h inconclusive and HCV inh inconclusive.
Screening CCC(C)NS(=O)(=O)c1ccc(S(=O)(=O)N(CCc2ccc(OC)c(OC)c2)Cc2cccs2)cc1 (stereo not given) returned HCMV antiviral -64*, CHX counter -1, Pf growth 96h -3%, Shiga inhibitor 6, Pf growth 48h inconclusive and HCV inh 11µM*.
Cc1cc(C(=O)Nc2nc3c(s2)CCCC3)no1 was read as HCMV antiviral 18, CHX counter 17*, Pf growth 96h -25%, Shiga inhibitor 22, Pf growth 48h 249% and HCV inh -11%.
Screening COC(=O)CSc1ncc2c(n1)-c1ccccc1N(Cc1ccccc1C)S2(=O)=O returned HCMV antiviral 8.
